# Experimental data from PubChem BioAssay.
# Where “and” joins values, the source holds several entries; their conditions need not be identical. Equal values may be shown once. Results filed as inconclusive are left out. For some of these results: Entries with a potency or affinity are not part of this list. Calls of active or inactive are those of the source.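 The calls were made as follows, unless noted: active = compounds killing one labelled cell type while sparing the other, by normalised counts and ratio limits, not self-fluorescent; inactive = the rest.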
# Tests used:
# [1] = EMT-state selective cytotoxicity in co-culture – imaging, PC-3E GFP, TEM4-18 mCherry, primary screen (AID 1345086); settings: PC-3E GFP / TEM4-18 mCherry co-culture, imaging cell counts, at 1 µM; for red/green cell ratio (normalised): actives lie on both sides, counts scaled to control wells, 1 = unselective;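 as to all read-outs here: cells exposed to compound for 72 h before imaging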;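 as to red/green cell ratio (normalised): normalised mesenchymal count divided by normalised epithelial count so high means epithelial killing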
# [2] = blockers of polyQ-driven CASP3 activation – cell-based (AID 1583); settings: polyglutamine-induced caspase-3 activation, cell assay; stronger effect = higher value;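 tested at 10 µM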
# [3] = yeast 75Q aggregation reduction – 75Q-TubU reporter (AID 1593); settings: Yeast 75Q polyglutamine aggregation reporter
# [4] = restoration of touch response, mutant HTT neurons – whole organism, C. elegans mechanosensory neurons, N-terminal huntingtin (AID 1599); settings: C. elegans polyQ-huntingtin mechanosensory neurons, stronger effect = higher value
# [5] = blockers of cytochrome c efflux from mitochondria – biochemical, purified mitochondria (AID 1603); settings: stronger effect = lower value;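 also: mouse liver mitochondria challenged with calcium chloride; signal normalized to the plate average as 100%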
# [6] = polyglutamine aggregate formation blockers (AID 1604); settings: polyglutamine-induced protein aggregation inhibition assay; stronger effect = higher value; tested at 2.5 µM
# [7] = glutamate transport activators, MN-1 cells, MN-1 cell line (AID 1612); settings: MN-1 motor neuron cells, stronger effect = higher value;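 also: tested at 1 µM final; 0% = mean of DMSO vehicle wells on each plate; positive means more glutamate uptake than control and negative means less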
# [8] = 75Q-TubH aggregate inhibition, S. cerevisiae, yeast (AID 1616); settings: S. cerevisiae 75Q-TubH polyglutamine aggregation suppression; stronger effect = higher value
# [9] = compounds altering circadian rhythm period length – cell-based, LOPAC library, luminescence reporter (AID 2774; call rule not given here;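 also: values are relative to mean of DMSO wells on each plate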); settings: circadian reporter cells, at 7 µM, actives lie on both sides
# [10] = P. berghei load reduction in hepatocytes – cell-based, HepG2, luciferase luminescence, HepG2 viability, primary screen (AID 624349; in the data active = parasite load remaining mostly below about 12%, no sharp cut-off; inactive = mostly above about 10%;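 also: 100% = mean of DMSO negative control wells on the same plate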); settings: P. berghei liver stage in HepG2, luciferase luminescence, concentration not given here; parasite load remaining: stronger effect = lower value; viability: measured here: HepG2 viability without parasites
# [11] = tested on: Hepatitis C virus NS3 helicase; test: blockers of NS3h binding to ssDNA – biochemical, fluorescence polarization, LOPAC1280 library, primary screen (AID 687035; in the data active = inhibition above about 37%); settings: Purified HCV NS3 helicase, Cy5-dT15 ssDNA binding fluorescence polarization; stronger effect = higher value; concentration not given here
# [12] = compounds altering Cy5-DNA-NS3h complex signal – biochemical, LOPAC1280, artefact control for HCV NS3 helicase inhibitor project (AID 687037; call rule not given here); settings: Cy5-DNA-NS3h complex fluorescence interference counterscreen
# [13] = tested on: Aerobactin synthetase IucA (Klebsiella pneumoniae); test: inhibition of K. pneumoniae IucA enzyme – biochemical, Tocris library, absorbance (AID 1345561; call rule not given here;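 also: 100% = enzyme without compound and 0% = no enzyme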); settings: purified IucA enzyme assay, absorbance (OD) read-out; stronger effect = lower value;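 tested at 8 µM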
# [14] = viability loss in pontine glioma line – cell-based, SU-DIPG-XVII, MIPE5.0, CellTiter-Glo, qHTS, dose response (AID 1347060; cut-off not given, nearly all actives have AC50 up to about 26 µM;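 also: cells exposed to compound for 48 hours before viability readout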); settings: CellTiter-Glo ATP luminescence
# [15] = viability loss in pontine glioma line – cell-based, SU-DIPG-XIII, MIPE4.0, CellTiter-Glo, qHTS, dose response (AID 1347061; cut-off not given, nearly all actives have AC50 up to about 37 µM;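 also: cells exposed to compound for 48 hours before readout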); settings: CellTiter-Glo ATP luminescence
# [16] = viability loss in pontine glioma line – cell-based, JHH-DIPG-1, MIPE4.0, CellTiter-Glo, qHTS, dose response (AID 1347062; cut-off not given, nearly all actives have AC50 up to about 27 µM); settings: JHH-DIPG-1 viability, CellTiter-Glo ATP luminescence
# [17] = viability loss in pontine glioma line – cell-based, SU-DIPG-IV, MIPE4.0, CellTiter-Glo, qHTS, dose response (AID 1347063; cut-off not given, nearly all actives have AC50 up to about 30 µM;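 also: compound exposure lasted 48 hours before the viability readout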); settings: CellTiter-Glo ATP luminescence
# [18] = viability loss in pontine glioma line – cell-based, SU-DIPG-XIII, MIPE5.0, CellTiter-Glo, qHTS, dose response (AID 1347064; cut-off not given, nearly all actives have AC50 up to about 23 µM); settings: CellTiter-Glo ATP luminescence
# [19] = viability loss in pontine glioma line – cell-based, SU-DIPG-XXV, MIPE5.0, CellTiter-Glo, qHTS, dose response (AID 1347065; cut-off not given, nearly all actives have AC50 up to about 26 µM;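 also: cells exposed to compound for 48 hours before ATP readout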); settings: CellTiter-Glo ATP luminescence
# [20] = growth inhibition of DIPG cells – cell-based, MIPE4.0 library, CellTiter-Glo luminescence, qHTS (AID 1347066; cut-off not given, nearly all actives have AC50 up to about 30 µM;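 also: cells exposed to compound for 48 hours before readout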); settings: SU-DIPG-VI viability, CellTiter-Glo ATP luminescence
# [21] = viability loss with induced miR-34 in A549 – imaging, A549 dox-inducible miR-34, nuclei and caspase counts, primary screen (AID 1347080;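 active = compounds whose cell count with miR-34 switched on is under 0.7 times the count with it off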); settings: A549 miR-34 inducible, Hoechst nuclei count, 48 h
# [22] = compounds altering HSF1 focus formation in cells – imaging, Selleck Cancer Library (AID 1347162; in the data active = plate-normalised HSF1 focus index below about 0.46); settings: human cells, HSF1 nuclear foci imaging, at 10 µM; SSMD: measured here: HSF1 foci SSMD mean; cell count: measured here: cell number; plate-normalised HSF1 focus index: stronger effect = lower value
# [23] = galactose survival enhancers in mitochondrial complex I cybrids – cell-based, galactose medium, ATP luminescence, primary screen (AID 1645843;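 active = z-score of at least 1.8 in each of two replicates, scored against plate mean and spread of sample wells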;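 also: positive z means more ATP and so rescue of galactose-driven cybrid death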); settings: complex I mutant cybrid cells, 72 h, stronger effect = higher value
# [24] = measured here: epithelial PC-3E GFP cell survival
# [25] = measured here: mesenchymal TEM4-18 mCherry cell survival
compound,measurement,setting,value
C=CC(C)(C)c1ccc2[nH]c3c(c2c1)C[C@@H]1CC[C@@]2(O)C4=CC(=O)[C@@H]5O[C@@]4(CC[C@]2(C)[C@@]31C)OC5(C)C,red/green cell ratio (normalised),[1],1.04 (inactive)
same,normalised cell number,[1]; [24],0.97
same,normalised cell number,[1]; [25],1.01
Clc1ccc(Br)cc1/C=C/C1CCCNC1 (stereo not given),red/green cell ratio (normalised),[1],0.95 (inactive)
same,normalised cell number,[1]; [24],1.16
same,normalised cell number,[1]; [25],1.1
COC(=O)C1O[C@H](Sc2ccccc2)[C@@H](OC(=O)c2ccccc2)[C@@H](OC(=O)c2ccccc2)C1O (stereo not given in full),red/green cell ratio (normalised),[1],0.96 (inactive)
same,normalised cell number,[1]; [24],1.05
same,normalised cell number,[1]; [25],1
CC(=O)[C@H]1CCC2C3C=CC4=CC(=O)CC[C@@]4(C)C3CC[C@@]21C (stereo not given in full),red/green cell ratio (normalised),[1],0.68 (inactive)
same,normalised cell number,[1]; [24],1.28
same,normalised cell number,[1]; [25],0.87
COC(=O)C[C@H]1C(C)(C)C(=O)[C@@H]2CC3=C(CC[C@]4(C)C3=CC(=O)O[C@H]4c3ccoc3)C1(C)C2=O,red/green cell ratio (normalised),[1],1.11 (inactive)
same,normalised cell number,[1]; [24],0.96
same,normalised cell number,[1]; [25],1.06
COc1cccc(Oc2c(O)cc(C)cc2CC(=O)c2cc(C)cc(O)c2C(=O)c2c(O)cccc2O)c1C(=O)O,red/green cell ratio (normalised),[1],1.1 (inactive)
same,normalised cell number,[1]; [24],1.09
same,normalised cell number,[1]; [25],1.21
CC(=O)O[C@H]1C(=O)[C@@]2(C)C([C@H](OC(=O)c3ccccc3)[C@]3(O)C[C@H](OC(=O)[C@H](O)[C@@H](NC(=O)c4ccccc4)c4ccccc4)C(C)=C1C3(C)C)[C@]1(OC(C)=O)CO[C@@H]1C[C@@H]2O (stereo not given in full),inhibition,[2],28.3%
same,score,[3],1.98
same,rescue above control,[4],5.24
same,cytochrome c release ratio,[5],1.41
same,inhibition of aggregation,[6],69%
same,glutamate uptake change,[7],-2.18%
same,aggregation suppression score,[8],1.25
same,period change,[9],0.575 h (inactive)
same,parasite load remaining,[10],178% (inactive) and 65.8% (inactive)
same,viability,[10],87.4% and 98%
same,inhibition,[11],-1% (inactive)
same,fluorescence ratio (interference),[12],0.9 (inactive)
same,red/green cell ratio (normalised),[1],0.49 (inactive)
same,normalised cell number,[1]; [24],0.23
same,normalised cell number,[1]; [25],0.11
same,remaining activity,[13],121% (inactive)
same,AC50,[14],5.9 nM (active)
same,outcome,[15],inactive
same,outcome,[16],inactive
same,outcome,[17],inactive
same,outcome,[18],inactive
same,AC50,[19],7.42 nM (active)
same,outcome,[20],inactive
same,fold change,"[21]; stronger effect = lower value, cell number ratio, induced over uninduced",1.16 (inactive) and 1.14 (inactive)
same,fold change,[21]; measured here: relative caspase fold change +Dox/-Dox,0.394 and 2.19
same,cell count,"[21]; measured here: total cells with miR-34 induction, stronger effect = lower value",2700 and 2090
same,cell count,[21]; measured here: total cells without miR-34 induction,2330 and 1830
same,SSMD,[22],5.16
same,cell count,[22],6910
same,plate-normalised HSF1 focus index,[22],1.32 (inactive)
same,z-score,[23],0.865 (inactive)
CC(C)[C@H]1COC(=S)N1C(C)CC(=O)N1CCOC1=O (stereo not given in full),red/green cell ratio (normalised),[1],1.02 (inactive)
same,normalised cell number,[1]; [24],1.09
same,normalised cell number,[1]; [25],1.11
O=C(O)CNc1ccc(Cl)cc1[N+](=O)[O-],red/green cell ratio (normalised),[1],1.05 (inactive)
same,normalised cell number,[1]; [24],1.11
same,normalised cell number,[1]; [25],1.17
